Results on eight compounds are retold here after PubChem BioAssay (NCI).

Common to all, as to experiment: NCI-60 one-dose screen, 48 h (100 = growth as untreated, 0 = no growth, -100 = all killed)
One assay relates to HCT-15 colon. Conditions: 10 µM unless noted.
In the next assay the test system is HT29 colon. Conditions: 10 µM unless noted.
The next assay relates to SNB-75 CNS. Conditions: 10 µM unless noted.
Another assay deals with SNB-19 CNS. Conditions: 10 µM unless noted.
Another assay deals with U251 CNS. Conditions: 10 µM unless noted.
In the next assay the test system is PC-3 prostate. Conditions: 10 µM unless noted.
The next assay relates to SK-MEL-5 melanoma. Conditions: 10 µM unless noted.
In the next assay the test system is UACC-62 melanoma. Conditions: 10 µM unless noted.
The next assay deals with LOX IMVI melanoma. Conditions: 10 µM unless noted.
The subject of another assay is SK-MEL-28 melanoma. Conditions: 10 µM unless noted.
In the next assay the test system is SK-MEL-2 melanoma. Conditions: 10 µM.
The test system of a further assay is EKVX NSCLC. Conditions: 10 µM unless noted.
Another assay has as its system SN12C renal. Conditions: 10 µM unless noted.
The next assay relates to UO-31 renal. Conditions: 10 µM unless noted.
The subject of the next assay is TK-10 renal. Conditions: 10 µM unless noted.
The test system of another assay is ACHN renal. Conditions: 10 µM unless noted.
The test system of a further assay is CAKI-1 renal. Conditions: 10 µM unless noted.
In the next assay the test system is A498 renal. Conditions: 10 µM unless noted.
Another assay deals with CCRF-CEM leukemia. Conditions: 10 µM unless noted.
For a further assay, the system named is MOLT-4 leukemia. Conditions: 10 µM unless noted.

About 83,000 compounds went through this panel and 20% of them were active in at least one assay; those are over-represented in the sample as a whole.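 Note: values are percent growth. 100 is the growth of untreated cells, values between 100 and 0 indicate rising inhibition; between -100 and 0 indicates cell death.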 A number with no mark means an inactive call. The source made the active and inactive calls. Rule for the calls: active = growth percent below 10; inactive = the rest.

As for `COc1ccc(-n2c(=O)c3ccccc3n(Cc3ccc(C(=O)NO)cc3)c2=O)cc1`, the growth with HCT-15 colon was 61.3%; with HT29 colon, 29.6%; with SNB-75 CNS, 11%; with SNB-19 CNS, 18.1%; with U251 CNS, -40.2% (active); with PC-3 prostate it was -24.6% (active). For the same compound, the growth is 6.91% (active) in the assay with SK-MEL-5 melanoma; -30.8% (active) in the assay with UACC-62 melanoma; -71.5% (active) in the assay on LOX IMVI melanoma; -17.4% (active) in the assay on SK-MEL-28 melanoma; 14.2% with SK-MEL-2 melanoma; 16.7% in the assay with EKVX NSCLC. The growth in the assay on SN12C renal was 33.6%; with UO-31 renal it was 55%; in the assay on TK-10 renal, 19.6%; in the assay on ACHN renal, 50.3%; in the assay on CAKI-1 renal it was 64.9%; in the assay on A498 renal it was -2.54% (active). The growth is 3.15% (active) in the assay with CCRF-CEM leukemia and -10.1% (active) in the assay on MOLT-4 leukemia.

As for `NN1C(=O)CSC1=S`, the growth in the assay with HCT-15 colon is 105%; in the assay with HT29 colon it was 83.9%; in the assay with SNB-75 CNS it was 95.6%; in the assay on SNB-19 CNS it was 116%; in the assay on U251 CNS, 85.6%; in the assay on PC-3 prostate, 93.4%. Also, the growth with SK-MEL-5 melanoma was 104%; in the assay with UACC-62 melanoma, 116%; with LOX IMVI melanoma it was 98.6%; in the assay with SK-MEL-28 melanoma, 115%; with SK-MEL-2 melanoma it was 95%; in the assay on EKVX NSCLC, 98.6%. Further, the growth in the assay on SN12C renal is 102%; in the assay on UO-31 renal, 94%; in the assay with TK-10 renal, 95.2%; in the assay with ACHN renal, 107%; with CAKI-1 renal, 93.9%; with CCRF-CEM leukemia, 108%. In the assay on MOLT-4 leukemia, the growth was 98.8%.

Take `CCc1nc2cc(/C=C/C(=O)NO)ccc2c(=O)n1CCc1ccc(F)cc1`: the growth with HCT-15 colon was 24.7%; in the assay on HT29 colon it was 8.3% (active); with SNB-75 CNS, 30.6%; in the assay with SNB-19 CNS it was 23.6%; with U251 CNS it was -20.8% (active); in the assay with PC-3 prostate it was 13.2%. The growth was -37.8% (active) in the assay with SK-MEL-5 melanoma; -28.8% (active) with UACC-62 melanoma; -73.2% (active) with LOX IMVI melanoma; 22.8% with SK-MEL-28 melanoma; 49.1% in the assay on SK-MEL-2 melanoma; 38.5% with EKVX NSCLC. Also, the growth in the assay on SN12C renal was 0.812% (active); in the assay on UO-31 renal, -15.5% (active); with TK-10 renal, -12.3% (active); with ACHN renal, -26.5% (active); in the assay with CAKI-1 renal, 0.0916% (active); in the assay with A498 renal it was -26.2% (active). The growth is 2.06% (active) in the assay with CCRF-CEM leukemia and -3.04% (active) in the assay on MOLT-4 leukemia.

For `CCC1(/C=N/NC(N)=S)NC(=O)NC1=O` (stereo not given), the growth with HCT-15 colon was 107%; in the assay with HT29 colon, 94.9%; in the assay with SNB-75 CNS, 95.9%; with SNB-19 CNS, 109%; in the assay on U251 CNS, 86.8%; with PC-3 prostate it was 85.1%. Moreover, the growth in the assay with SK-MEL-5 melanoma is 102%; with UACC-62 melanoma, 104%; in the assay on LOX IMVI melanoma it was 102%; in the assay with SK-MEL-28 melanoma it was 111%; in the assay on SK-MEL-2 melanoma it was 109%; with EKVX NSCLC, 104%. Further, the growth in the assay with SN12C renal was 95.6%; in the assay on UO-31 renal it was 87.5%; in the assay on TK-10 renal, 102%; in the assay on ACHN renal it was 109%; in the assay with CAKI-1 renal, 94.1%; in the assay on CCRF-CEM leukemia, 102%. For the same compound, the growth in the assay on MOLT-4 leukemia is 90%.

In the case of `CCc1nc2cc(F)c(/C=C/C(=O)NO)cc2c(=O)n1CCc1ccccc1`, the growth was 24.4% in the assay on HCT-15 colon; 13.2% in the assay with HT29 colon; 34.8% with SNB-75 CNS; 30.2% in the assay with SNB-19 CNS; 7.95% (active) with U251 CNS; 22.6% in the assay on PC-3 prostate. For the same compound, the growth was 4.25% (active) in the assay on SK-MEL-5 melanoma; -21.7% (active) with UACC-62 melanoma; -33.9% (active) with LOX IMVI melanoma; 19.4% in the assay on SK-MEL-28 melanoma; 9.96% (active) with SK-MEL-2 melanoma; 25.7% in the assay with EKVX NSCLC. Further, the growth in the assay with SN12C renal was 13.6%; in the assay on UO-31 renal it was -15% (active); in the assay on TK-10 renal, 1.94% (active); with ACHN renal it was 3.69% (active); in the assay on CAKI-1 renal it was 0.745% (active); with CCRF-CEM leukemia, 3.07% (active). In the assay on MOLT-4 leukemia, the growth is 3.34% (active).

With `CCCCCCCC(=O)SCC/C=C/[C@@H]1CC(=O)NCc2cccc(n2)C2=N[C@@](C)(CS2)C(=O)N[C@@H](C(C)C)C(=O)O1`, the growth was 2.94% (active) in the assay on HCT-15 colon; 0.997% (active) with HT29 colon; 31.3% with SNB-75 CNS; 14.3% in the assay with SNB-19 CNS; -32.1% (active) in the assay with U251 CNS; 11.5% with PC-3 prostate. Besides, the growth is -93.9% (active) with SK-MEL-5 melanoma; -64.1% (active) in the assay on UACC-62 melanoma; -94.3% (active) in the assay on LOX IMVI melanoma; 1.51% (active) with SK-MEL-28 melanoma; -1.86% (active) in the assay with SK-MEL-2 melanoma; 22.2% in the assay on EKVX NSCLC. In addition, the growth in the assay on SN12C renal was 22.6%; in the assay on UO-31 renal, -8.17% (active); with TK-10 renal, -16.1% (active); in the assay on ACHN renal, -11.8% (active); in the assay on CAKI-1 renal it was -38.8% (active); in the assay on CCRF-CEM leukemia, 30.6%. Also, the growth in the assay on MOLT-4 leukemia was 14.3%.

Regarding `Cc1cccc(NC(=O)[C@@H]2c3ccccc3C(=O)N(c3ccc(Cl)cc3)[C@H]2c2ccc(Cl)cc2)n1`, the growth with HCT-15 colon was 26.1%; with HT29 colon, 11%; in the assay on SNB-75 CNS, 68.5%; in the assay on SNB-19 CNS, 67.5%; in the assay with U251 CNS it was 43.1%; in the assay on PC-3 prostate, 17.1%. Also, the growth was 33.1% in the assay with SK-MEL-5 melanoma; 44.1% in the assay on UACC-62 melanoma; 80.3% with LOX IMVI melanoma; 69.2% with SK-MEL-28 melanoma; 56.6% with SK-MEL-2 melanoma; 37.2% with EKVX NSCLC. The growth in the assay on SN12C renal is 66.5%; in the assay with UO-31 renal it was 37.6%; in the assay with TK-10 renal, 69.6%; with ACHN renal, 52%; in the assay on CAKI-1 renal it was 55.6%; with CCRF-CEM leukemia, 73.2%. Besides, the growth with MOLT-4 leukemia was 35.9%.

As to `Cc1ccc(-c2nc3ccc(Cl)cn3c2NC2CCCCC2)o1`, the growth was 66.8% with HCT-15 colon; 48.4% in the assay with HT29 colon; 83.5% in the assay on SNB-75 CNS; 97.4% in the assay with SNB-19 CNS; 86.8% in the assay with U251 CNS; 45.4% with PC-3 prostate. Moreover, the growth is 66.4% with SK-MEL-5 melanoma; 72.4% in the assay on UACC-62 melanoma; 103% in the assay with LOX IMVI melanoma; 100% in the assay on SK-MEL-28 melanoma; 88.9% in the assay with SK-MEL-2 melanoma; 80.7% with EKVX NSCLC. Also, the growth in the assay with SN12C renal is 87.3%; with UO-31 renal, 58.5%; in the assay on TK-10 renal it was 87.9%; in the assay on ACHN renal, 83.1%; in the assay on CAKI-1 renal it was 60.6%; in the assay with A498 renal, 53.3%. Besides, the growth in the assay on CCRF-CEM leukemia is 79.8%; with MOLT-4 leukemia, 43.4%.
